F-actin modifier – alters cytoskeleton assembly in HUVEC cells. inhibition, % at 2 µM. HUVEC TNFa F-actin phalloidin imaging, high content. 91,000 compounds, 0.18% hits. AID 836;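 active means inhibition above the batch mean plus 3 SD and confirmed as a hit by visual image inspection, cut at about 30% in these data, passing the limit was not always enough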
GALR2 antag – GALR2 (human) receptor antagonism; O43603; GALR2-expressing cells, antagonist mode; inhibition, % at 4 µM; 140,000 compounds, 0.39% hits;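 further: cells stimulated with galanin 1-16 at roughly its EC80; 0% = agonist challenge control and 100% = basal control without agonist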
Target sequence (O43603 whole entry, looked up): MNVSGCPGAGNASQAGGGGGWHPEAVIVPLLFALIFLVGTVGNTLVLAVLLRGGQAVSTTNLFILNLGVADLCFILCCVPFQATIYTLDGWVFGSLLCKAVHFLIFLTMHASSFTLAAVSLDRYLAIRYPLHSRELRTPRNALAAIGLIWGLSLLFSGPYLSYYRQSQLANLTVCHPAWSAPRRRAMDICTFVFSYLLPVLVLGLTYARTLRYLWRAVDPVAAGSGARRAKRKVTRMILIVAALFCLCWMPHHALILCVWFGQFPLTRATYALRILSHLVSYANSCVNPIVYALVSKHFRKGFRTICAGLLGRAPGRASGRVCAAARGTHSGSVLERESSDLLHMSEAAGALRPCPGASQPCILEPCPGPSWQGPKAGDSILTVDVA
S1P2 agonist – activates the human S1P2 receptor | O95136 | S1P2-expressing cell line, agonist reporter read-out | activation, % at 4.5 µM | 97,000 compounds, 0.46% hits; in the data active means activation above about 16%;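 further: 0% = vehicle low control and 100% = maximal reference agonist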
S1P2 antag – antagonists of human S1P2 receptor. cell-based S1P2 antagonist assay, inhibition at 5 uM. O95136. 97,000 compounds, 0.21% hits. inhibition, % at 5 µM; in the data active means inhibition above about 45%;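 further: CRE beta-lactamase reporter cells expressing human S1P2 stimulated with S1P; 0% = agonist at EC80 alone and 100% = agonist plus reference antagonist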
GALR2 agonist – GALR2 (human) receptor agonism; O43603; GALR2-expressing cells, agonist activation read-out; activation, % (concentration not given with the values); 140,000 compounds, 0.48% hits; AID 803; in the data active means activation above about 5%, passing the limit was not always enough;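 further: 0% = vehicle buffer wells and 100% = reference agonist at full effect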
GALR2 blk conf – GALR2 (human) antagonism confirmed; GALR2-expressing cells, antagonist mode, inhibition; inhibition, % at 4 µM; 480 compounds, 60% hits; shares compounds with GALR2 antag;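 further: cells stimulated with galanin at about its EC80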
BLA inh counter – beta-lactamase inhibition, GALR2 counterscreen; shares compounds with GALR2 antag; CHO NFAT-BLA reporter, beta-lactamase FRET, thapsigargin-stimulated; inhibition, % at 4.2 µM; 480 compounds, 36% hits;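 active means inhibition above the mean inhibition across tested compounds plus 3 SD, cut at about 27% in these data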;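 further: 0% = 500 nM thapsigargin stimulated wells and 100% = unstimulated BSA only wells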
* = called active by the depositor; x = not tested or not shown; ! = not confirmed by another sample. The list is not random: actives were taken first. Their share in the collection is about 1.3%. Unless noted, no stated cut-off is given here; in the data, active means inhibition above about 27%; inactive means the rest.

SMILES	F-actin modifier	GALR2 antag	S1P2 agonist	S1P2 antag	GALR2 agonist	GALR2 blk conf	BLA inh counter
C=C1C(=O)[C@@]23[C@H](O)C[C@@H]4C(C)(C)CC[C@H](O)[C@]4(C)[C@@H]2C[C@H](O)[C@@H]1[C@H]3O	x	-6	x	x	-2	x	x
CCc1ccc(OCC(=O)Nc2cc(S(=O)(=O)CC)ccc2O)cc1	11	-1	-6	-8	-1	x	x
O=C(CN1C(=O)NC2(CCc3ccccc32)C1=O)Nc1ccc(N2CCOCC2)cc1 (stereo unspecified)	10	-2	1	-16	-3	x	x
CC(=O)c1ccc(NC(=S)NC(=O)c2c(Cl)c(C)nn2C)cc1	x	8	x	x	-1	x	x
NC(=O)c1sc2nc(-c3ccco3)ccc2c1N	-4	-21	-5	14	0	x	x
CCC1C/C(=C\c2cccnc2)C(=O)/C(=C/c2cccnc2)C1 (stereo unspecified)	x	36*	x	x	-3	46*	21
CCOC(=O)c1cnn(-c2nc3c(C)cccc3s2)c1C(F)(F)F	-19	5	0	-14	-2	x	x
O=S(=O)(NCc1ccncc1)c1ccc(Br)s1	x	37*	x	x	-2	44*	8
CCOC(=O)c1c(C)[nH]c(C(=O)N/N=C\c2ccccc2Cl)c1C	x	3	x	x	-2	x	x
CC(=O)c1c(C)[nH]c(C(=O)OCC(=O)Nc2cc(Cl)ccc2[N+](=O)[O-])c1C	x	25	x	x	-1	x	x
CN(C)c1ccc(NC2=C(Cl)C(=O)c3ccccc3C2=O)cc1	x	41*	x	x	0	48*	9
Cc1cc(N/N=C/c2ccc(O)c(C)c2O)nc(-c2ccccc2O)n1	x	31*	x	x	-2	33*	12
Cc1ccc(S(=O)(=O)C(C#N)c2nc3ccccc3nc2N2CC(C)OC(C)C2)cc1C (stereo unspecified)	16	0	-7	1	-1	x	x
CCCN(CCC)C1=N/C(=C\c2ccco2)C(=O)N1c1ccccc1	9	-13	5	-14	4	x	x
Fc1ccc(SCCc2ccncc2)cc1	-10	32*!	-5	18	-3	6	0
Cc1nc2sccn2c1-c1csc(NCc2ccccc2)n1	-16	27*	-7	41	-2	24	-1
CCC(Oc1ccccc1)C(=O)NCc1ccc(S(N)(=O)=O)cc1 (stereo unspecified)	x	-4	x	x	-1	x	x
Cc1c(C(=O)Nc2ccc3c(c2)OCCO3)sc2nc(-c3ccccc3)cn12	-12	9	-4	32	1	x	x
N#Cc1c(NC(=O)/C=C/c2ccco2)sc2c1CCCC2	x	31*	x	x	5.9*	32*	64*
CC1(C)CC(=O)C=C(NC2=CC3OC(c4ccccc4)OCC3OC2=O)C1 (stereo unspecified)	x	69*	x	x	-1	76*	65*
Cc1cc(C)nc(SCc2ccc(C(=O)N/N=C/c3cccc(O)c3O)cc2)n1	x	28*	x	x	-1	22	28*
O=C(OCn1ncc(Br)c(Br)c1=O)c1ccc(F)cc1	-7	79*	-2	54*	-5	92*	95*
Cc1ccc(-n2c(C)nnc2SCC(=O)N2CCc3ccccc3C2)cc1	x	13	x	x	-1	x	x
CC1=C(C)/C(=N\OS(=O)(=O)c2ccc(C)cc2)C=CC1=O	x	85*	x	x	-1	70*	64*
Cc1cc(C)n(-c2nnc(NC34CC5CC(CC(C5)C3)C4)nn2)n1	x	1	x	x	0	x	x
SMILES	F-actin modifier	GALR2 antag	S1P2 agonist	S1P2 antag	GALR2 agonist	GALR2 blk conf	BLA inh counter
COc1cc(CSc2nnnn2-c2ccc(C)cc2)cc(OC)c1OC	x	43*	x	x	-1	41*	14
O=C(/C=C/c1ccco1)Nc1sc2c(c1C(=O)O)CCC2	-3	0	1	23	-1	x	x
Cc1cccc(C(=O)Nc2ccc(C(=O)/C=C/c3cccnc3)cc2)c1	x	31*	x	x	0	32*	7
CN(/N=C\c1ccc(O)c(O)c1)c1nc(-c2ccccc2)cc(-c2ccccc2)n1	x	47*	x	x	0	64*	81*
COc1ccc(Cl)cc1NC(=O)COC(=O)c1cc(NS(=O)(=O)c2cccs2)ccc1O	x	-3	x	x	0	x	x
O=c1nc(-c2ccccc2)n(-c2ccccc2)[nH]1	x	10	x	x	-3	x	x
O=C1CCN2C=Nc3cccc4ccc1c2c34	6	29*	-5	3	0	20	21
Nn1cnnc1N/N=C/c1cc(Br)cc(Br)c1O	42	31*	-1	-10	-4	8	0
Cn1nc(CC(=O)Nc2ccc3c(c2)OCCO3)c2ccccc2c1=O	x	36*	x	x	-1	42*	17
COc1ccc(C(=O)C(CN2CCOCC2)c2ccccc2)cc1 (stereo unspecified)	x	20	-2	0	-1	x	x
Cc1ccc(C(=O)NN(CCC(=O)NC(C)(C)C)C2=NS(=O)(=O)c3ccccc32)cc1	x	-9	x	x	0	x	x
COc1cc(CNCCc2ccc(S(N)(=O)=O)cc2)ccc1OCc1ccc(Cl)cc1	7	-10	-8	27	-1	x	x
N#Cc1cc(Oc2cccc3cccnc23)c(-n2nnc3ccccc32)cc1C#N	-10	39*	-6	-2	-6	18	13
CC(=O)N1CCc2cc(S(=O)(=O)NC(Cc3ccccc3)C(=O)Nc3cc(C)ccn3)ccc21 (stereo unspecified)	x	29*	-7	-2	-2	3	3
CC(=O)Nc1ccc(OCC(O)CN2C(C)(C)CC(O)CC2(C)C)cc1 (stereo unspecified)	x	-3	x	x	0	x	x
OCCCc1nc2n(n1)C(c1ccccc1Cl)C=C(c1cccs1)N2 (stereo unspecified)	15	28*	-13	24	1	17	23
O=c1c(Cl)c(Cl)cnn1Cc1ccccc1Cl	x	63*	x	x	2	64*	61*
Cc1cccc(S(=O)(=O)C(C#N)c2nc3ccccc3nc2N2CC(C)OC(C)C2)c1 (stereo unspecified)	20	28*	-6	17	0	2	-1
Cc1ccc(NC(=O)CN2C(=O)NC3(CCc4ccccc43)C2=O)cc1Cl (stereo unspecified)	0	28*	-6	16	-4	4	-1
CCCSc1ccc(-c2nn(-c3ccccc3)cc2/C=C(/C#N)C(=O)NCCCOC)cc1	x	13	x	x	-1	x	x
N#C/C(C(=O)N1CCOCC1)=C1/SC(Cc2ccccc2Cl)C(=O)N1c1ccccc1 (stereo unspecified)	x	4	x	x	0	x	x
C#CC(=O)N(c1ccc(OC)c(OC)c1)C(C(=O)NC1CCCC1)c1cccs1 (stereo unspecified)	0	41*	-12	35	-2	54*	51*
CCCc1nc2ccccc2c(C(=O)OCC(=O)Nc2ccc(S(=O)(=O)N3CCOCC3)cc2)c1CC	0	-18	-1	-20	0	x	x
Cc1ccc(S(=O)(=O)Nc2cccc3cccnc23)cc1	x	8	-4	-14	0	x	x
CSc1cnn(Cc2ccccc2)c(=O)c1SCc1ccccc1	x	8	x	x	-1	x	x
CC(=O)Nc1ccccc1OCC(=O)c1cc(C)n(Cc2cccs2)c1C	x	39*	x	x	-1	51*	24
CCOc1ccc2[nH]c(=O)c(CN(CCO)C(=O)c3ccccc3F)cc2c1	-4	-2	-3	-5	-2	x	x
O=C(c1ccc(Cl)c(Cl)c1)N1CCC(=O)N(C(COCc2ccccc2)Cc2ccccc2)CC1 (stereo unspecified)	x	8	x	x	-2	x	x
Cn1c(SCC(=O)Nc2ccc3cn[nH]c3c2)nnc1-c1cccs1	3	30*	-6	10	-2	18	14

Screening results from PubChem.
